# Assay results as given in PubChem BioAssay AID463173 (ICCB-Longwood Screening Facility, Harvard Medical School, 2010).
# The campaign covered roughly 52,000 compounds. About 1,700 (3.3%) were called active. This excerpt belongs to a sample that is enriched for actives. Values without a mark were called inactive. No stated cut-off is given here; in the data, active means survival mostly below about 52% (no sharp cut-off); inactive means mostly above about 56%.
# System: Wild type
# Assay: S. aureus survival, RN4220 and DeltatarO strains – OD600, teichoic acid synthesis inhibitors, primary screen (AID 463173)
# Details: S. aureus RN4220 wild type/DeltatarO growth, OD600, 18 h, stronger effect = lower value, screened at 18.75 µg/mL (by protocol)
row,SMILES,survival
1,CSc1ccc(CCNC(=O)c2ccc3c(c2)c(C)c(C)n3Cc2ccc(F)cc2)cc1,70%
2,COc1cc(C(=O)N2CC(=O)Nc3ccc(C)cc3C2c2ccc(F)cc2)cc(OC)c1OC (centres undefined),147%
3,CCOc1ccccc1Nc1ncnc2c1cnn2-c1ccc(C)cc1,76%
4,Cc1nn(-c2nc(-c3ccc(F)cc3)cc(C(F)(F)F)n2)c(C)c1Cl,-2% (active)
5,COc1cccc(NC(=O)Cn2c(=O)n(CCc3cccc(C)c3)c(=O)c3ccccc32)c1,82%
6,COc1ccccc1NS(=O)(=O)c1cn(C)c(C)n1,10% (active)
7,COc1ccccc1NC(=O)CSC1=Nc2ccccc2N=C(c2ccc(F)cc2)C1,71%
8,Cc1cccc(NC(=O)CCn2cnnn2)c1C,71%
9,COc1ccc(NC(=O)NC2COc3ccccc3C2)cc1Cl (centres undefined),65%
10,Cc1ccc(NC(=O)Cn2c(=O)n(CCCCC(=O)NCc3ccccc3Cl)c(=O)c3ccccc32)cc1C,74%
11,CCN(C(=O)CSc1nc2ccccc2n1CC(=O)Nc1cccc(C#N)c1)c1ccccc1,124%
12,CCc1ccc(OCCCn2c(-c3ccc(Cl)cc3)nc3ccccc3c2=O)cc1,52%
13,O=C(CSc1nc2ccsc2c(=O)n1Cc1ccccc1Cl)NCc1ccc(Cl)cc1,75%
14,COc1cccc(N2CC(NC(=O)C(c3ccccc3)c3ccccc3)CC2=O)c1 (centres undefined),65%
15,CCCCCn1c(CNC(=O)c2ccccc2)nc2ccccc21,89%
16,COc1ccc(-c2nc3ccccc3n3c(-c4ccccc4)c4c(=O)n(C)c(=O)n(C)c4c23)cc1,80%
17,CN(c1ncnc2c1c(-c1ccccc1)cn2-c1cccc(Cl)c1)C1CCCCC1,89%
18,O=C(CC1(O)C(=O)N(CCc2ccccc2)c2ccc(Br)cc21)c1ccccc1O (centres undefined),6% (active)
19,Cc1cccc(N2CCN(C(c3ccccc3)c3nnc(-c4ccccc4F)o3)CC2)c1C (centres undefined),43%
20,COc1ccc(NC(=O)c2ccc3c(c2)c(C)c(C)n3Cc2ccc(F)cc2)c(OC)c1,59%
21,COCc1nc2ccccc2n1CCOc1cccc(C)c1,53%
22,CCOC(=O)C1CCN(C(=O)CSc2c3c(nc4ccc(Cl)cc24)CCCC3)CC1,56%
23,CC(C)Sc1ncc(Cl)c(C(=O)Nc2ccc(S(=O)(=O)N(C)c3ccccc3)cc2)n1,78%
24,COc1ccc(NC(=O)C2CCN(C(=O)c3sc4nc[nH]c(=O)c4c3C)CC2)cc1Cl,85%
